In PubChem BioAssay one finds z-score data, which are given here for 36 molecules.
Further: test concentration not given here.

The nature of one assay: calcein-AM signal in unstimulated myeloma cells – cell-based, calcein-AM fluorescence, 48 h, PK04 Diversity Set, profiling panel (AID 1166).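 Further: cells grown under basal conditions without added stimulus.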 Conditions: RPMI8226 myeloma viability, higher = more signal.
On to `COCCCNC(=O)[C@@]1(Sc2ccc(C)cc2)CC(=O)N(C2Cc3ccccc3C2)[C@@H]1c1ccc(CO)cc1`, for which the z-score was -0.204. The same measure, in the same setting: the result for `CS(=O)(=O)CCOC(=O)C1=CC(c2ccc(CO)cc2)=CC(C2CC2)N(Cc2sc3ccccc3c2Cl)C=C1C(=O)OCCS(C)(=O)=O` (stereo not drawn) reads -2.92. `C=CCOC(=O)[C@@H]1[C@H]2C(=O)O[C@H](c3ccccc3)[C@H](c3ccccc3)N2[C@H](c2ccc(OCCOC(=O)[C@@H]3C[C@@H]4C(=O)N[C@@H](CCCC[N+](C)(C)C)C(=O)N4[C@@H]3c3ccc(O)cc3)cc2)[C@@]12C(=O)Nc1ccc(I)cc12`: the z-score was -1.7.

Turning to `OCCCC1=CC(c2ccc(CN3CCCC3)cc2)N(Cc2cc3c(cc2Br)OCO3)CC1` (stereo not drawn), the z-score was 0.866. For the molecule `CC(c1ccccc1)C(O)C1C=CC2C(=O)N(C)C(=O)C2N1Nc1ccccc1` (stereo not drawn), the z-score is -0.435. Regarding `CC(C)N1C(=O)C[C@@](C(=O)O)(c2ccc([N+](=O)[O-])cc2)[C@H]1c1ccc(CO)cc1`, the z-score was 1.1.

For the molecule `CCCC#C[Si](O[C@H](CC)c1cn([C@H](C)c2ccccc2)nn1)(C(C)C)C(C)C`, the z-score is -1.74.

A further assay can be described thus: JC-1 mitochondrial signal, unstimulated HepG2 cells – cell-based, JC-1 fluorescence, 24 h, 100 nL compound, profiling panel (AID 1167). As to conditions: HepG2 mitochondrial potential, higher = more signal.
On to `CC1CC/C=C\[C@H]2OC34C=CCN(C(C)C)C(=O)[C@H]3N(CCO)C(=O)[C@@H]4C2C(=O)O1` (stereo partly drawn), for which the z-score turned out to be 0.813. Same read-out and setting: the result for `C=C(/C(=C/C[C@H](OC(=O)c1ccncc1)c1ccc(CO)o1)c1cnc2ccccc2c1)C(C)C` reads -0.211.

Consider `Cc1ccc(F)cc1S(=O)(=O)N[C@@H]1CCN(Cc2ccc(Br)cc2)C1`, for which the z-score is 0.261. In the case of `CN1C2C=C(CCCO)C(C3C(=O)N(C(N)=O)C(=O)C32)C1C1CC1` (stereo not drawn), the z-score was -0.486. Regarding `Cc1ccc(S[C@]2(C(=O)O)CC(=O)N(C3CCCCC3)[C@@H]2c2ccc(CO)cc2I)cc1`, the z-score was -1.1. Still for that read-out and setting: the figure for `COCCOC(=O)N1C(=O)[C@@]2(c3cc(C#CC4(O)CCCCCC4)ccc31)[C@H](C(=O)N1CCc3cc(OC)c(OC)cc3C1)[C@H]1C(=O)O[C@H](c3ccccc3)[C@H](c3ccccc3)N1[C@@H]2c1ccc(OCCO)cc1` is -0.32; for `COC(=O)[C@@]1(Cc2ccc(OC)cc2)[C@H]2c3cc(C(=O)N4CCCC4)n(CCc4c[nH]c5ccc(O)cc45)c3C[C@H]2CN1C(=O)c1ccccc1` it is 0.873. Same read-out and setting: the result for `CN(C)C(=O)[C@]1(CCC(=O)OC(C)(C)C)N=C(c2ccc(OCCCO)cc2)O[C@@H]1c1ccccc1CN=[N+]=[N-]` reads 1.74. `CCOC(=O)C1=CC[C@@H](c2ccccc2)N(S(=O)(=O)c2ccc(C)cc2)[C@H]1c1ccccc1` yielded a z-score of 1.61. In turn, `NC(=O)[C@H]1[C@@H]2C(=O)O[C@@H](c3ccccc3)[C@@H](c3ccccc3)N2[C@@H](c2ccc(OCCO)cc2)[C@]12C(=O)Nc1ccc(C#CCCO)cc12` gave a z-score of -0.202. On to `CCCCCCCCCC(O)C1C=CC2C(=O)N(c3ccccc3)C(=O)C2N1Nc1cc(OC)c(OC)c(OC)c1` (stereo not drawn), for which the z-score was -0.0684. On the same count and under the same terms, the result for `COc1cc(OC)c(C(O)C2C=CC3C(=O)N(Cc4ccccc4)C(=O)C3N2n2cnnc2)cc1Br` (stereo not drawn) reads -0.769; that for `O=C1O[C@@H](c2ccccc2)[C@@H](c2ccccc2)N2[C@@H](c3ccc(OCCO)cc3)[C@]3(C(=O)Nc4ccc(C#CC5=CCCCC5)cc43)[C@@H](C(=O)NC[C@H](O)c3ccccc3)[C@H]12`, -1.93. With `CC(C)[Si](C#CCCCC#N)(O[C@H](c1ccccc1)c1cn(Cc2ccccc2)nn1)C(C)C`, the z-score amounted to 0.604. Same read-out and setting: the figure for `CC1=C2[C@@H](CCc3ccccc3)OB(O)C[C@@H]2[C@@H]2C(=O)N(C)C(=O)[C@@H]2C1` is -1.18. Molecule `COc1ccc([Si](C)(C)[C@H]2[C@H](CC(=O)N(CCO)Cc3ccccc3)O[C@@]3(C(=O)N(C)c4c(Br)cc(C)cc43)[C@@H]2C)cc1` displayed a z-score of -2.26. Still for that read-out and setting: the figure for `C=CC[C@@]1(C(=O)NCCCOC)N=C(c2ccc(OCCCO)cc2)O[C@@H]1c1ccccc1N=[N+]=[N-]` is 1.62; for `COC(=O)C(CC#Cc1ccc2c(c1)[C@]1(C(=O)N2)[C@H](c2ccc(O)cc2)N2[C@H](c3ccccc3)[C@H](c3ccccc3)OC(=O)[C@H]2[C@@H]1C(=O)NC[C@H](O)c1ccccc1)C(=O)OC` it is -2.42.

`COc1ccc([Si](C)(C)[C@H]2[C@H](CC(=O)N3Cc4ccccc4C[C@H]3CO)O[C@@]3(C(=O)N(Cc4ccc(N5CCOC5=O)cc4)c4ccccc43)[C@@H]2C)cc1` showed a z-score of -0.0556.

For the molecule `COC(=O)c1c(CC[C@@H](CO)NC(=O)N[C@@H](C)Cn2cc(-c3ccccn3)nn2)oc(C(C)=O)c1C(=O)OC`, the z-score was -0.182.

In turn, `COCC(=C=CC[C@H](O)c1ccc(OCCO)cc1)CCO` yielded a z-score of -0.255. Turning to `N[C@@H](Cc1ccccc1)C(=O)NCc1cn(Cc2ccccc2)nn1`, the z-score is 0.178. Consider `CCOC(=O)C[C@H]1[C@H](OC(=O)Cc2ccc3c(c2)OCO3)[C@@H](NC(=O)c2ccc3ccccc3n2)c2cc(OCCCO)ccc2N1C(=O)c1ccccc1`, for which the z-score came to 2.52.

For the molecule `CC(CO)N1C(=O)[C@]2(C)C3C(=O)OCCC/C=C\[C@H]3OC23C=CCN(c2ccc(Cl)cc2)C(=O)[C@@H]13` (stereo partly drawn), the z-score came to 1.19. On the same count and under the same terms, the figure for `CC(=O)NCCCC[C@@H]1NC(=O)[C@@H]2C[C@H](C(=O)NCCCCCN)[C@H](c3ccc(O)cc3)N2C1=O` is 0.651; for `COC(=O)[C@@]1(Cc2ccccc2)[C@H]2c3cc(C(=O)N(C)C)n(Cc4ccc(C)o4)c3C[C@H]2CN1C(=O)c1ccccc1` it is 0.598; for `CCCC[C@@H](O)C1=C(COc2ccccc2)C[C@H]2C(=O)N(Cc3ccccc3)C(=O)[C@H]2[C@H]1CO` it is 1.17. `COC(=O)C1(CC(C)C)C=C2C(=C(c3ccccc3)C(=O)C2C)CN1` (stereo not drawn): the z-score turned out to be 0.0103. Molecule `COc1ccc(CCNC(=O)[C@@]2(c3ccc([N+](=O)[O-])cc3)CC(=O)N(C3CCCCC3)[C@@H]2c2ccc(CO)cc2)cc1` registered a z-score of 2.85.

As for `COCCCNC(=O)[C@@]1(Sc2ccc(C)cc2)CC(=O)N(C2Cc3ccccc3C2)[C@@H]1c1ccc(CO)cc1`, the z-score was determined as 0.17.

Regarding `CS(=O)(=O)CCOC(=O)C1=CC(c2ccc(CO)cc2)=CC(C2CC2)N(Cc2sc3ccccc3c2Cl)C=C1C(=O)OCCS(C)(=O)=O` (stereo not drawn), the z-score worked out at 0.424.

Turning to `C=CCOC(=O)[C@@H]1[C@H]2C(=O)O[C@H](c3ccccc3)[C@H](c3ccccc3)N2[C@H](c2ccc(OCCOC(=O)[C@@H]3C[C@@H]4C(=O)N[C@@H](CCCC[N+](C)(C)C)C(=O)N4[C@@H]3c3ccc(O)cc3)cc2)[C@@]12C(=O)Nc1ccc(I)cc12`, the z-score is -1.87. As to `OCCCC1=CC(c2ccc(CN3CCCC3)cc2)N(Cc2cc3c(cc2Br)OCO3)CC1` (stereo not drawn), the z-score is 1.72. The same measure, in the same setting: the result for `CC(c1ccccc1)C(O)C1C=CC2C(=O)N(C)C(=O)C2N1Nc1ccccc1` (stereo not drawn) reads -0.624. `CC(C)N1C(=O)C[C@@](C(=O)O)(c2ccc([N+](=O)[O-])cc2)[C@H]1c1ccc(CO)cc1` displayed a z-score of 1.52. Same read-out and setting: the figure for `CCCC#C[Si](O[C@H](CC)c1cn([C@H](C)c2ccccc2)nn1)(C(C)C)C(C)C` is 0.621.
